From PubChem BioAssay
BAZ2B block: blocks human BAZ2B. 360,000 tested, 4.4% active. AlphaScreen BAZ2B-H3K14Ac peptide displacement. Potency, µM (top dose mostly 114 µM), without a hit: top-dose activity change, negative = inhibition, actives largely listed as inhibitors; note: potency is the fitted concentration of half-maximal effect; % is set by controls: 0 for no effect and ±100 for the full control effect; nearly all actives have a fitted effect of over 60% in size
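Multi-concentration screen (max 110 uM) measuring displacement of acetylated histone H3 peptide from BAZ2B by AlphaScreen, using 50 nM protein, 50 nM peptide and 10 ug/mL streptavidin donor plus Ni-chelate acceptor beads.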
JMJD2A Tudor inh: inhibitors of human JMJD2A Tudor domain | O75164 | AlphaScreen JMJD2A-Tudor / H3K4me3 peptide binding | Potency, µM (top dose mostly 114 µM), for inactives: at the top dose activity change, negative = inhibition, most hits filed as inhibitors | 390,000 tested, 4.4% active | AID 504339; note: potency is the fitted concentration of half-maximal effect; % is set by controls: 0 for no effect and ±100 for the full control effect; nearly all actives have a fitted effect of over 50% in size
Target sequence (O75164 whole entry, looked up, the tested form may be a part): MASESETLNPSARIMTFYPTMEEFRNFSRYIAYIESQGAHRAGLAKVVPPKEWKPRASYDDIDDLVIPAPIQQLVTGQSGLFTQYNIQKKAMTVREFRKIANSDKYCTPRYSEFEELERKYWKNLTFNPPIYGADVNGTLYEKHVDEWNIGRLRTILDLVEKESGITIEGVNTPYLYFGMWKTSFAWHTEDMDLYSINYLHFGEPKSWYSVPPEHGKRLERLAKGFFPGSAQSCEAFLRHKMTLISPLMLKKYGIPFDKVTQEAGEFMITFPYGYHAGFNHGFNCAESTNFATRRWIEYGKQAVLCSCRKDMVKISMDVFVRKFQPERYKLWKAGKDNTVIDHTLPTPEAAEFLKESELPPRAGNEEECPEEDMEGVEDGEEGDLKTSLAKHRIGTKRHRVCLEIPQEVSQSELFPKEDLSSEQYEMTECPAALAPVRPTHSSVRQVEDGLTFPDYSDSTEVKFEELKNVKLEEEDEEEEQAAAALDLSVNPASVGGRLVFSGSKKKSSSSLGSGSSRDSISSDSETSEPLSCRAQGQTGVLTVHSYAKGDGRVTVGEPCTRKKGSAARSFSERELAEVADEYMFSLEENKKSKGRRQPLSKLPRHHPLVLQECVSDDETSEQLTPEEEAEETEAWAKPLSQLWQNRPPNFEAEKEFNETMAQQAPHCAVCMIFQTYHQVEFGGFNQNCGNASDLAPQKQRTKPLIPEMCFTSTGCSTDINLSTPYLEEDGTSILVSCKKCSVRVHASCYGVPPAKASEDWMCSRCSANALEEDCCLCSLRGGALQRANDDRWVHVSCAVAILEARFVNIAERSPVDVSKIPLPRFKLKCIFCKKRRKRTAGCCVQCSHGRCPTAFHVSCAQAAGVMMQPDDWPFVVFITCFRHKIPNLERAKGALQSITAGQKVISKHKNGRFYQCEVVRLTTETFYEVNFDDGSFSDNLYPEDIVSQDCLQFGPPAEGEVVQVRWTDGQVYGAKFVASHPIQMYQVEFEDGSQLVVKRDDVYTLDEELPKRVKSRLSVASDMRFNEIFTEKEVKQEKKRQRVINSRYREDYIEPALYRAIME
Six1-Eya2 inh: blocks human Six1 binding to Eya2; AlphaScreen GST-Six1/His-Eya2 binding, biochemical; hits give low values; activity change, % (test concentration not listed); 360,000 tested, 0.56% active; AID 651725; in the data active = activity change below about -65%; inconclusive = mostly about -30% to -63%; note: % is set by controls: 0 for no effect and ±100 for the full control effect
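Homogeneous AlphaScreen proximity assay pairing GST-Six1 with His-tagged Eya2 (added as 5X mix: 250 nM and 500 nM) in 50 mM Tris pH 8.0, 300 mM NaCl, 1 mM TCEP. Glutathione donor and nickel acceptor beads; 1 h, 37 °C, dark.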
G9a inh: inhibitors of human histone lysine methyltransferase G9a. Q96KQ7. G9a H3K9 monomethylation, AlphaScreen, 2 h. Potency, µM (series often up to 102 µM), inactives show at the highest dose activity, negative = inhibition, usual class: inhibitors. 350,000 tested, 8.8% active. AID 504332; note: potency is the fitted concentration of half-maximal effect; % is set by controls: 0 for no effect and ±100 for the full control effect; nearly all actives have a fitted effect of over 75% in size
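AlphaScreen detection with an anti-monomethyl H3K9 antibody quantified product after a 2 h room-temperature reaction containing 500 nM biotinylated H3K9 peptide, 20 µM SAM and 20 nM enzyme, which had been preincubated 15 min with compound.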
HP1b binding inh: blocks HP1-beta chromodomain binding to methylated histone tails | AlphaScreen HP1-beta / biotin-H3K9me3 peptide binding | 390,000 tested, 0.56% active | Potency, µM (doses to about 114 µM), without a hit: at the highest dose activity change, negative = inhibition, hits mostly inhibitors; note: potency is the fitted concentration of half-maximal effect; nearly all actives have a fitted effect of over 70% in size
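HP1-beta protein (50 nM final) preincubated 30 min at room temperature with biotinylated H3(1-18)K9me3 peptide (50 nM) in PBS pH 7.4, 0.01% Tween-20, then compound added for 30 min. AlphaScreen streptavidin donor/nickel chelate acceptor beads (10 ug/mL final), 30 min dark, luminescence read.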
CtBP-E1A blk: blocks the CtBP interaction with E1A; 340,000 tested, 0.49% active; activity change, % (concentration not given with the values); AlphaScreen GST-E1A/His-CtBP binding, 1536-well; hits give low values; in the data active = activity change below about -65%; inconclusive = mostly about -30% to -63%; note: % is set by controls: 0 for no effect and ±100 for the full control effect
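Steps: dispense buffer (Tris pH 8.0, NaCl 300 mM, TCEP 1 mM, BSA, Tween 20); add 5X protein mix (GST-E1A, His-CtBP, 125 nM each); pin 23 nL compound; 2 h at 37 °C, dark; add 5X beads (50 ug/mL); 1 h; read.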
* hit, by the source's call; ? = inconclusive; / = not tested or not shown; [ ] = another dose, or the depositor's remark. Shown are actives, neighbours in structure and some others; about 10% of the full set was active somewhere. Unless noted, calls come from the whole dose curve; as a rule, active = well fitted inhibition curve with a large enough effect; inconclusive = small, poorly fitted or top-dose-only effect; inactive = no such curve, though single readings can be large or run the other way.

SMILES	BAZ2B block	JMJD2A Tudor inh	Six1-Eya2 inh	G9a inh	HP1b binding inh	CtBP-E1A blk
COc1cc(C(CC(=O)Nc2cc(C)ccc2C)N2Cc3ccccc3C2=O)cc(OC)c1OC (stereo not drawn)	-15%	0%	/	12%[59 µM]	33%	/
COc1ccc(CCNC(=O)C2c3ccccc3C(=O)N2Cc2ccccc2)cc1OC (stereo not drawn)	5%	-2%	/	6%[59 µM]	25%	/
CCCCS/C(=C(/C#N)C(N)=O)c1cc2c([nH]1)CCCC2	40µM*	45µM*	-13	20µM*	?	-7
C=CCn1c(/N=C/c2ccc(N(C)C)cc2)nc2ccccc21	?	?	0	45µM*	-10%	-4
COCC(C)n1c(C)cc(C(=O)COc2ccc(N(C)S(=O)(=O)c3ccc(NC(C)=O)cc3)cc2)c1C (stereo not drawn)	?	-32%	-7	35µM*	-12%	0
O=C(Nc1cc(Cl)ccc1Cl)c1cc(S(=O)(=O)N2CCCc3ccccc32)ccc1F	16%	5%	/	-3%[59 µM]	65%	/
COc1ccc(C)cc1NC(=O)C1CCN(S(=O)(=O)Cc2ccccc2)CC1	-1%	-17%	/	-10%[59 µM]	3%	/
C/C(=N\Nc1nc2ccccc2nc1C)c1ccccc1O	-13%	-21%	-2	22µM*	-8%	0
CN(c1ccccc1)S(=O)(=O)CS(=O)(=O)N(C)c1ccccc1	/	-1%	3	/	35%	-4
CNC(=S)NNC(=O)c1sccc1OCc1ccc(Cl)cc1Cl	1%	1%	1	22%	38%	0
CCc1nnc(SCc2ccc(F)cc2Cl)c2cc3sc(C)cc3n12	-15%	89µM*	/	-9%[59 µM]	50%	/
CN(C)c1ccc(/C=N/N(CCO)C2=NS(=O)(=O)c3ccccc32)cc1	5%	-14%	-67*	28%	22%	/
CCOC(=O)c1sc(NC(=O)c2ccccc2C(=O)O)c(C(=O)OCC)c1C	-15%	-7%[11.4 µM]	-4	-30%	20%	-17
CC(=O)N(CC(=O)O)c1ccccc1C(=O)O	-1%	-1%	14	18µM*	12%	-2
COC(=O)Nc1nc2c(s1)CCCC2	-1%	-22%	0	21%[59 µM]	23%	1
Cc1nc2c3ccccc3nc(NNC(=O)CCC(=O)NCCC(C)C)n2n1	-1%	8%	-22	50µM*	37%	-2
CCC(=O)N1CCc2cc(S(=O)(=O)NC(CC(C)C)C(=O)NCc3cccc(OC)c3)ccc21 (stereo not drawn)	/	-15%	/	3%[59 µM]	31%	/
CN(C)CCNC(=O)c1ccc(-n2c(-c3ccccc3)cc3c2CCCC3)cc1	?	-30%	/	-28%[59 µM]	12%	/
C/C(=C\C(=O)c1ccc(C)o1)Nc1ccc2c(c1)OCO2	?	?	-11	?	-21%	-11
CN1CCN(C(=S)Nc2cccc(S(=O)(=O)N(C)C)c2)CC1	-17%	-4%	-2	0%[59 µM]	-9%	3
Cc1ccc(N2C(=O)C3C(c4ccccc4)N4CCCN4C3(C)C2=O)cc1 (stereo not drawn)	-8%	-5%	-3	7.9µM*	43%	-22
COc1ccc(C(=O)CSc2nnc(-c3ccco3)c(-c3ccco3)n2)cc1	20µM*	22µM*	?	8.9µM*	?	?
Cc1cc2c(cc3c(SCc4ccc(Cl)cc4)nnc(C)n32)o1	28µM*	?	/	4.5µM*	-14%	/
c1ccc(Sc2ccccn2)cc1	/	-7%	6	/	6%	5
COc1ccc(-c2nc3ccc(C)cn3c2Nc2ccc3c(c2)OCO3)cc1	/	-18%	/	?	8%	/
SMILES	BAZ2B block	JMJD2A Tudor inh	Six1-Eya2 inh	G9a inh	HP1b binding inh	CtBP-E1A blk
O=C(N/N=C/c1cc2c3c(c1O)CCCN3CCC2)c1ccccc1O	32µM*	45µM*	-90*	?	-15%	-66*
Cc1c(NC(=O)Nc2ccccc2C(F)(F)F)sc2nc3n(c(=O)c12)CCC(C)CC3 (stereo not drawn)	-8%	-1%	/	-3%[59 µM]	36%	/
COCc1cc(C)nc(OCC(=O)N/N=C/c2ccc(O)cc2O)c1C#N	40µM*	-34%	-84*	28%	44%	-88*
COc1ccc(/C=C2\SC(=N)N(c3nccs3)C2=O)cc1OC	0%	?	-29	-17%	9%	-21
Cc1cccc(N2CCN(Cc3ccoc3)CC2)c1C	50µM*	11µM*	-7	10µM*	?	-4
O=S(=O)(c1cccs1)N1CN(C2CCCC2)c2nc3ccccc3nc21	?	-31%	9	?	11%	0
Cc1c(Cl)cccc1NC(=S)/C(=C(\[O-])c1ccc(Cl)s1)[n+]1ccccc1	?	45µM*	-13	?	?	-10
Fc1ccccc1-n1cc(-c2ccccc2)[nH]c1=S	?	?	-3	3.5µM*	1%	-3
O=C(CNC(=O)c1ccc(F)cc1)OCc1cc(=O)n2ccsc2n1	0%	-16%	/	11%[59 µM]	-5%	/
CCC(Sc1nnc(C)n2c1cc1occc12)C(=O)Nc1ccccc1OC (stereo not drawn)	-39%	-22%	/	-7%[59 µM]	5%	/
COc1ccc(-n2c(Cc3cccn3C)nnc2SCC(=O)Nc2cc(Cl)ccc2OC)cc1	?	?	-16	40µM*	-23%	-12
CCC(=O)N1CCN(c2ccc(NC(=O)c3ccc4c(c3)OCCO4)cc2)CC1	-12%	-10%	6	-3%	23%	-4
Cc1cccc(C)c1NC(=O)CS(=O)CC(=O)Nc1ccc(N2CCOCC2)cc1 (stereo not drawn)	-1%	-3%	2	?	3%	-12
CCCN(CCC)C(=O)Cn1c(=O)n(Cc2ccc(C(=O)NCCc3ccc(OC)c(OC)c3)cc2)c(=O)c2ccccc21	-9%	-11%	/	-18%[59 µM]	8%	/
Cc1nc(SCC(=O)NCc2ccco2)c2c(C)c(C)sc2n1	-2%	-24%[57.1 µM]	6	-1%[12.7 µM]	32%	19
O=C(CCl)c1cc2c3c(c1)CC(=O)N3CCC2	?	-10%	2	50µM*	62%	-5
COc1ccc(OCc2nc(N)nc(Nc3ccccc3)n2)cc1	-3%	-19%	-2	?	5%	6
Cc1[nH]c2ccccc2c1/C=N\NC(=O)CNc1ccc2c(c1)OCO2	45µM*	?	-13	10µM*	?	-5
Cc1ccccc1C(=O)n1nc(-c2cccnc2)nc1NCc1ccc(F)cc1	-4%	-9%	/	?	29%	/
CCOC(=O)c1ccc(NC(=S)N(CCCN2CCCC2)Cc2ccco2)cc1	-35%	-25%	-14	56µM*	-2%	3
COC(=O)C1=CC(C(=O)c2cccs2)=NN(c2ccc(OC)cc2)C1C(=O)OC (stereo not drawn)	8.9µM*	25µM*	?	13µM*	?	?
O=C(O)c1ccccc1NCc1ccncc1	-39%	-5%	-1	40µM*	31%	-7
COCCCNC(=O)C1CCN(c2cc(C)nc3c(-c4ccc(Cl)cc4)c(C)nn23)CC1	-9%	0%	/	-1%[59 µM]	36%	/
